How the values were obtained:
Conditions in all cases: Compound Concentration (nM):1000
[1] = tested on: GRK1
[2] = tested on: T1, GRK2
T1 construct: gene ADRBK1

[3] = tested on: T2, GRK3
T2 construct: gene ADRBK2

[4] = tested on: GRK4
[5] = tested on: GRK7
[6] = tested on: GSK3A
[7] = tested on: GSK3B
[8] = tested on: T3, HASPIN
T3 construct: gene GSG2

[9] = tested on: HCK
[10] = tested on: HIPK1
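Also: KINOMEscan scanMAX binding as percent activity remaining versus control; lower means stronger binding.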

Row | Compound | Percent Control [1] | Percent Control [2] | Percent Control [3] | Percent Control [4] | Percent Control [5] | Percent Control [6] | Percent Control [7] | Percent Control [8] | Percent Control [9] | Percent Control [10]
1 | Cl.O=C(O[C@H]1CN[C@H](C#Cc2cc3ncnc(Nc4ccc5c(cnn5Cc5ccccc5)c4)c3s2)C1)N1CCOCC1 [GSK200398A] | 86% | 100% | 80% | 100% | 84% | 93% | 90% | 93% | 100% | 91%
2 | C/C(Nc1ccc(S(N)(=O)=O)cc1)=C1/C(=O)Nc2ccccc21 [GW335962X] | 85% | 98% | 100% | 100% | 97% | 90% | 97% | 33% | 79% | 79%
3 | COc1cccc(-c2c[nH]c3c(N/N=C/c4ccncc4)ncnc23)c1 [GW814408X] | 100% | 100% | 100% | 62% | 100% | 0% | 1% | 51% | 91% | 29%
4 | Cl.O=C(Nc1ccc(Oc2ccc3[nH]c(NC(=O)c4ccco4)nc3c2)cc1)Nc1cc(C(F)(F)F)ccc1F [GW683134A] | 100% | 100% | 100% | 100% | 100% | 100% | 88% | 100% | 41% | 100%
5 | COc1cc(C)c(N(C)C(=O)CN(C)C)cc1Nc1nc(Nc2cccc(F)c2C(N)=O)c2cc[nH]c2n1 [GSK2219385] | 69% | 100% | 80% | 100% | 70% | 100% | 100% | 41% | 100% | 71%
6 | COc1ccccc1-c1cc(/C=C2\C(=O)Nc3ncc(Br)cc32)cc(Br)c1O [GW442130X] | 100% | 100% | 100% | 100% | 63% | 100% | 100% | 100% | 100% | 66%
7 | O=C1Nc2ccc(C(=O)c3ccco3)cc2C1=Cc1cc(Cl)c(O)c(Cl)c1 [GW406108X] | 60% | 100% | 97% | 100% | 65% | 67% | 69% | 2.2% | 98% | 11%
8 | NS(=O)(=O)c1ccc(N/N=C2\C(=O)Nc3ccc(-c4cnco4)cc32)cc1 [GW276655] | 87% | 94% | 100% | 39% | 81% | 15% | 80% | 0.3% | 95% | 35%
9 | COc1ccc2c(-c3ccnc(Nc4cccc(OC(F)(F)F)c4)n3)cnn2n1 [GW810372X] | 97% | 100% | 98% | 100% | 100% | 34% | 97% | 72% | 100% | 0.7%
10 | CC(C)COC(=O)c1ccc2c(c1)/C(=C/Nc1ccc(S(N)(=O)=O)cc1)C(=O)N2 [GW416981X] | 86% | 100% | 100% | 43% | 100% | 45% | 71% | 18% | 100% | 88%
11 | Nc1ncnc2occ(-c3ccc(NC(=O)Nc4cc(C(F)(F)F)ccc4F)cc3)c12 [GW770249X] | 100% | 100% | 98% | 100% | 100% | 23% | 100% | 100% | 74% | 51%
12 | Cl.c1ccc(Cc2nc3ccc(Nc4ncnc5ccccc45)cc3[nH]2)cc1 [GR269666A] | 100% | 100% | 100% | 91% | 100% | 100% | 99% | 88% | 100% | 100%
13 | CCn1c(-c2nonc2N)nc2c(C#CC(C)(C)O)nc(OCCNC)cc21.Cl [GSK949675] | 77% | 100% | 100% | 100% | 69% | 18% | 55% | 100% | 100% | 42%
14 | COc1ccc2cc(-c3c(-c4ccncc4)nc(-c4ccc(S(C)(=O)=O)cc4C)n3C)ccc2c1 [SB-633825] | 70% | 81% | 63% | 100% | 94% | 100% | 100% | 94% | 72% | 77%
15 | Cl.O=S1CCN(Cc2ccc(-c3ccc4ncnc(Nc5ccc(OCc6ccccc6)c(F)c5)c4c3)o2)CC1 [GW576924A] | 98% | 100% | 100% | 100% | 100% | 100% | 100% | 96% | 100% | 100%
16 | COc1cc2ncnc(Nc3ccc4c(cnn4Cc4ccccc4)c3)c2cc1OC.Cl [GW282449A] | 100% | 100% | 100% | 100% | 100% | 100% | 100% | 99% | 21% | 100%
17 | COc1cc2ncn(-c3cc(O[C@H](C)c4ccccc4Cl)c(C(N)=O)s3)c2cc1OC [GSK237701A] | 100% | 95% | 97% | 18% | 99% | 85% | 97% | 94% | 64% | 68%
18 | COc1cc(C=NNc2ncnc3c2cnn3-c2ccccc2)ccc1O [GW513184X] | 100% | 100% | 100% | 28% | 84% | 7.7% | 87% | 100% | 78% | 43%
19 | NS(=O)(=O)c1ccc(N/N=C2\C(=O)Nc3ccc(Cl)cc32)cc1 [GW280670X] | 100% | 100% | 100% | 100% | 100% | 54% | 91% | 97% | 100% | 98%
20 | CCS(=O)(=O)c1ccc(OC)c(Nc2ncc(-c3cccc(OC)c3)o2)c1 [GW580509X] | 100% | 100% | 100% | 100% | 100% | 91% | 85% | 83% | 49% | 42%

Row | Compound | Percent Control [1] | Percent Control [2] | Percent Control [3] | Percent Control [4] | Percent Control [5] | Percent Control [6] | Percent Control [7] | Percent Control [8] | Percent Control [9] | Percent Control [10]
21 | COc1ccc(COc2ccc(Cc3cnc(N)nc3N)cc2OC)cc1 [GW632580X] | 93% | 97% | 93% | 100% | 100% | 95% | 95% | 88% | 90% | 100%
22 | Cl.O=C(Nc1ccc(Oc2ccc3[nH]c(NC(=O)c4ccccc4)nc3c2)cc1)Nc1cc(C(F)(F)F)ccc1F [GW709042A] | 99% | 100% | 97% | 100% | 100% | 100% | 99% | 92% | 71% | 94%
23 | CC1=C(C(=O)Nc2ccc3[nH]ncc3c2)C(c2ccc3ccccc3c2)CC(=O)N1 (stereo not shown) [GSK270822A] | 78% | 38% | 17% | 100% | 100% | 100% | 100% | 96% | 68% | 87%
24 | NS(=O)(=O)c1ccc(N/N=C2\C(=O)Nc3ccc(C(=O)NCCc4c[nH]cn4)cc32)cc1 [GW300660X] | 80% | 100% | 99% | 100% | 100% | 50% | 19% | 3.6% | 100% | 25%
25 | CN(C)c1cc2c(Nc3ccc4c(cnn4Cc4ccccc4)c3)ncnc2cn1 [GW282974X] | 78% | 100% | 86% | 100% | 97% | 98% | 100% | 82% | 57% | 78%
26 | CCc1ccc(Oc2nccc(-c3c(-c4ccc(F)cc4)ncn3C3CCNCC3)n2)cc1 [SB-242719] | 92% | 94% | 90% | 100% | 100% | 97% | 100% | 86% | 99% | 80%
27 | COc1cc(N2CCN(C(C)C)CC2)ccc1Nc1nc(Nc2ccc(F)cc2C(=O)NC[C@@H](O)CO)c2cc[nH]c2n1 [GSK1392956A] | 91% | 100% | 67% | 94% | 93% | 100% | 98% | 86% | 100% | 15%
28 | CC1=C(C(=O)Nc2ccc3[nH]ncc3c2)C(c2ccc(Cl)c(Cl)c2)CC(=O)N1 (stereo not shown) [GSK299115A] | 89% | 16% | 20% | 100% | 99% | 100% | 100% | 84% | 81% | 72%
29 | NS(=O)(=O)c1ccc(Nc2ncc(-c3ccccc3)o2)cc1 [GW572399X] | 100% | 100% | 100% | 100% | 100% | 99% | 83% | 100% | 100% | 100%
30 | C[C@@H](Oc1cc(-n2cnc3ccc(OC4CCN(C)CC4)cc32)sc1C(N)=O)c1ccccc1Cl [GSK579289A] | 75% | 86% | 78% | 37% | 85% | 98% | 100% | 55% | 91% | 61%
31 | NS(=O)(=O)c1ccc(N/N=C2\C(=O)Nc3ccc(C(=O)NCc4ccncc4)cc32)cc1 [GW300657X] | 69% | 86% | 76% | 100% | 83% | 27% | 35% | 54% | 100% | 19%
32 | COc1cc(/C=N/Nc2ncnc3[nH]ncc23)ccc1O [GW578748X] | 83% | 100% | 78% | 100% | 100% | 34% | 78% | 0.2% | 64% | 24%
33 | O=C(Nc1n[nH]c2nc(-c3ccc(O)cc3)c(Br)cc12)C1CC1 [SB-725317] | 100% | 100% | 100% | 100% | 100% | 7.5% | 0.5% | 100% | 100% | 22%
34 | CCS(=O)(=O)c1ccc(OC)c(Nc2ncc(-c3cccc(F)c3)o2)c1 [GW621970X] | 100% | 100% | 100% | 100% | 100% | 94% | 91% | 79% | 32% | 82%
35 | COc1ccc2[nH]c3c4[nH]c5ccc(OC)cc5c4c4c(c3c2c1)C(=O)NC4=O [GW296115X] | 95% | 88% | 70% | 100% | 64% | 100% | 68% | 76% | 74% | 56%
36 | CN(C)CCNC(=O)Nc1ccc(N(C)c2ccnc(Nc3ccc(CS(C)(=O)=O)cc3)n2)cc1.Cl [GW830900A] | 89% | 100% | 89% | 7.1% | 96% | 100% | 85% | 100% | 100% | 88%
37 | COC(=O)Nc1nc2ccc(Oc3ccc(NC(=O)Nc4cc(C(F)(F)F)ccc4F)cc3)cc2s1.Cl [GW693917A] | 81% | 91% | 71% | 100% | 84% | 100% | 99% | 76% | 51% | 87%
38 | CN1CCN(C(=O)c2ccc(NC(=O)Nc3ccc(N(C)c4ccnc(Nc5ccc(CS(C)(=O)=O)cc5)n4)cc3)cc2)CC1.Cl [GW830263A] | 100% | 100% | 97% | 4.5% | 100% | 100% | 95% | 92% | 100% | 72%
39 | COc1cccc(-n2ncc3c(N/N=C/c4ccncc4)ncnc32)c1 [GW784752X] | 99% | 84% | 100% | 88% | 87% | 16% | 2.5% | 75% | 100% | 28%
40 | Cc1cc(O)cc(C)c1/C=C/c1cncc(C(N)=O)c1 [GW435821X] | 95% | 100% | 100% | 100% | 100% | 96% | 100% | 55% | 38% | 100%
